TR SRC2 fluor cs = Total Fluorescence Counterscreen for Inhibitors of the Interaction of Thyroid Hormone Receptor and Steroid Receptor Coregulator 2 | TRb/SRC2 Texas Red total fluorescence interference | Potency, µM (series often up to 106 µM) | 0.29% of 280,000 active | AID 1479, 2009; active = well fitted curve in either direction with a large enough effect; inconclusive = small, poorly fitted or top-dose-only effect
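Human TRb ligand-binding domain at 0.6 uM with 20 nM Texas Red SRC2 peptide in Tris buffer containing 1 uM T3 and 5% DMSO, incubated with compound 5 h at ambient temperature. Total fluorescence (555/632 nm) calculated as parallel + 2 × perpendicular.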
Tau ThT inhib = qHTS for Inhibitors of Tau Fibril Formation, Thioflavin T Binding; 2.1% of 270,000 active; recombinant tau K18 P301L, heparin-induced fibrillization, ThT fluorescence; Potency, µM (titrated, usually from 57.4 µM), usual class: inhibitors; note: nearly all actives have a fitted effect of over 55% in size
Target sequence (P10636 561-689 P618L limits assumed): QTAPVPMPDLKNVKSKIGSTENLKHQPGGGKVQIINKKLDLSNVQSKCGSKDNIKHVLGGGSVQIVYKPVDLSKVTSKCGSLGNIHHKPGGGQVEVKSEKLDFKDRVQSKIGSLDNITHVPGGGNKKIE
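Fibril formation assay: tau K18 P301L at 15 uM with trace Alexa 594 label, heparin inducer 20 uM, pH 7 sodium acetate buffer, 37 C for 6 hr; endpoint ThT signal.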
Tau fluor cs = Counterscreen qHTS for Inhibitors of Tau Fibril Formation, Fluorescence Polarization | tau K18 P301L Alexa594 fluorescence, heparin fibrillization | Potency, µM (titrated, usually from 57.7 µM) | 0.93% of 280,000 active | AID 1463, 2008; note: nearly all actives have a fitted effect of over 55% in size
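Human tau K18 P301L (15 uM unlabeled, 0.24 uM Alexa 594-labeled) in 100 mM sodium acetate pH 7 with 20 uM heparin, 6 hr at 37 C. ThT 30 uM added, 1 hr ambient; Alexa 594 FP and total fluorescence read at 555/632 nm.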
TRb-SRC2 inh = qHTS for Inhibitors of the Interaction of Thyroid Hormone Receptor and Steroid Receptor Coregulator 2; Thyroid hormone receptor beta (Homo sapiens), P10828; TRbeta-SRC2 peptide binding, fluorescence polarization; receptor liganded with 1 µM T3; Potency, µM (doses to about 106 µM), hits mostly inhibitors; 0.065% of 280,000 active; note: nearly all actives have a fitted effect of over 50% in size
Target sequence (P10828 whole entry, looked up): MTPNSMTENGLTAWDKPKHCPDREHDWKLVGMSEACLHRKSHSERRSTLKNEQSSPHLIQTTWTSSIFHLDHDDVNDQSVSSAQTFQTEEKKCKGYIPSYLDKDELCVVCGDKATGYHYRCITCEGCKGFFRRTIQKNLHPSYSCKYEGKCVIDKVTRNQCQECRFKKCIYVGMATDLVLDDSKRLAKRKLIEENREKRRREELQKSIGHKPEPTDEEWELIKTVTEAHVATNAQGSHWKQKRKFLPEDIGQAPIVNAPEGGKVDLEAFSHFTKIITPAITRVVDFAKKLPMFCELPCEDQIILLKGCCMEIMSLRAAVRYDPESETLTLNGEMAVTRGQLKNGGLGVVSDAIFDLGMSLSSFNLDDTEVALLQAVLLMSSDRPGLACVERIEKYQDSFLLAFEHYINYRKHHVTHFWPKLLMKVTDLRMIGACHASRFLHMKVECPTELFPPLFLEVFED
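Decrease in fluorescence polarization of 20 nM Texas Red SRC2 coactivator peptide flagged inhibition of its binding to 0.6 uM TRb LBD; 1 uM T3 included, incubation 5 hr, ex 555/em 632 nm.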
Tau FP inhib = qHTS for Inhibitors of Tau Fibril Formation, Fluorescence Polarization | Microtubule-associated protein tau (Homo sapiens), P10636 | K18 P301L tau heparin fibrillization, Alexa594 FP, 6 h | Potency, µM (titrated, usually from 57.7 µM), most hits filed as inhibitors | 0.39% of 280,000 active | AID 1468, 2008; note: nearly all actives have a fitted effect of over 55% in size
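FP of Alexa 594-tau after heparin (20 uM) induction. Substrate: human K18 P301L, 15 uM unlabeled, 0.24 uM labeled. Buffer 100 mM sodium acetate pH 7. 6 hr, 37 C.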
Each line names hits and unclear results; the compound was inactive in the other large screens; [ ] = remark or other dose. Shown are actives, neighbours in structure and some others; about 3% of the full set was active somewhere. Unless noted, calls come from the whole dose curve; as a rule, active = well fitted curve in the direction sought with a large enough effect; inconclusive = small, poorly fitted or top-dose-only effect, or another doubt; inactive = no such curve, though single readings can be large; an effect the other way counts as inactive or inconclusive.

Cc1ccc(C)c(NC(=O)C(Cc2ccccc2)N2Cc3ccccc3C2=O)c1 (stereo not given)	TR SRC2 fluor cs 126µM[quencher]
COc1ccc(-c2ccc3c(N)c(C(=O)c4ccc(OC)c(OC)c4)sc3n2)cc1	Tau ThT inhib inconclusive, Tau fluor cs inconclusive
COc1ccccc1CNC(=O)CCc1c(C)c2cc3c(C)coc3cc2oc1=O	none
CCOc1cc(/C=C2/SC(=S)NC2=O)ccc1OC(=O)c1ccco1	Tau ThT inhib 13µM, Tau FP inhib inconclusive
CCCOC(=O)c1c(NC(=O)C(C)Sc2nc(-c3ccccc3)cc(C(F)(F)F)n2)sc(C(=O)N(C)C)c1C (stereo not given)	Tau ThT inhib inconclusive
CC1=NC(=O)C(N=Nc2ccccc2)N1c1ccccc1 (stereo not given)	Tau ThT inhib inconclusive, Tau FP inhib inconclusive
COc1ccc(N2CC(NC(=O)c3ccc4c(c3)OCO4)CC2=O)cc1 (stereo not given)	none
Cc1ccc2nc(/C(C#N)=C/c3ccc(-c4cccc([N+](=O)[O-])c4)o3)[nH]c2c1	Tau ThT inhib 1.4µM, Tau fluor cs inconclusive
COc1ccc(-c2[nH]ncc2N=Nc2ccccc2)cc1	Tau ThT inhib 15.8µM, Tau fluor cs inconclusive, Tau FP inhib inconclusive
CN1c2ccccc2N(C)C1(C)c1ccccc1	none
COc1cc(/C=N/Nc2nc3ccccc3o2)cc(OC)c1O	Tau ThT inhib 14µM, Tau fluor cs inconclusive
CC(=O)Nc1sc(N/N=C\c2ccccc2)nc1-c1cccs1	Tau ThT inhib 10µM, Tau fluor cs inconclusive
COC(=O)CC1Oc2cc3oc4c(c3cc2O1)C(=O)CC(C)(C)C4 (stereo not given)	none
CC(=O)Nc1sc(NC(=O)c2ccc([N+](=O)[O-])cc2)nc1-c1cccs1	Tau ThT inhib 7.9µM, Tau fluor cs inconclusive
CCCN(CCC)CCCNC(=O)c1sc2nc3n(c(=O)c2c1C)CCC3	Tau ThT inhib inconclusive
O=C(O)CSc1cc(C(=O)c2ccccc2O)cn2c(=O)c3c(-c4ccccc4)csc3nc12	Tau ThT inhib 25.1µM
CC1=CC(=O)c2c(O)ccc(O)c2C1=O	TR SRC2 fluor cs 22.4µM[quencher], Tau ThT inhib inconclusive, Tau fluor cs inconclusive, Tau FP inhib inconclusive
CC(=O)c1ccc(N=Nc2ccc(N(C)C)cc2)cc1	Tau ThT inhib 1µM
Cc1ccc(C(=O)Nc2nnc(S(=O)(=O)N3CCN(c4ccc(F)cc4)CC3)s2)cc1	Tau ThT inhib 2.51µM
O=C(OCn1ncc(Cl)c(Cl)c1=O)c1ccc(F)cc1	Tau ThT inhib inconclusive, Tau FP inhib inconclusive
Cc1nc(N)sc1-c1csc(Nc2ccc(Cl)cn2)n1	Tau ThT inhib 7.9µM, Tau fluor cs 14µM[quencher]
CC1=NC(=O)C(N=Nc2cccc(C(=O)O)c2)N1c1ccccc1 (stereo not given)	Tau ThT inhib 16µM
CCC(=O)[C@@]1(O)C(=O)N2C(=C3C(=O)OCCC31)N(Cc1ccccc1)C(C)=C(C(=O)OC)C2c1ccccc1 (stereo not given in full)	none
N#C/C(=C\c1ccc(-c2ccc(C(=O)O)cc2)o1)C(=O)Nc1ccccc1C(=O)O	Tau ThT inhib 2.5µM
Nc1nc(-c2cccs2)c(NC(=O)c2ccccc2)s1	Tau ThT inhib 14µM, Tau fluor cs inconclusive, Tau FP inhib inconclusive
O=c1c2ccccc2nc(COc2ccccc2)n1/N=C/c1c[nH]c2ccccc12	Tau fluor cs inconclusive, Tau FP inhib inconclusive
O=C(Nc1ccc2nc(-c3ccc(Br)o3)[nH]c2c1)c1cccs1	Tau ThT inhib inconclusive, Tau fluor cs inconclusive
CCC1c2ccc(C)n2CCN1C(=O)Nc1cc(Cl)ccc1OC (stereo not given)	Tau ThT inhib 22µM, Tau FP inhib inconclusive
O=C(N/N=C1/C[C@@H](O)[C@@H](O)[C@@H]2[C@@H]3C(=O)N(Cc4ccccc4)C(=O)[C@H]3CC[C@@H]12)OCc1ccccc1	none
CCc1nnc(SCC(=O)N(C)c2ccccc2)c2cc3sccc3n12	Tau ThT inhib inconclusive
COC(=O)C1=CC(C(=O)c2cccs2)=NN(c2ccc(OC)cc2)C1C(=O)OC (stereo not given)	Tau ThT inhib 14.1µM, Tau fluor cs inconclusive
CC1CCc2nc3ccc(S(=O)(=O)N4CCC(C(=O)NCc5ccccc5Cl)CC4)cc3c(C(=O)O)c2C1 (stereo not given)	TR SRC2 fluor cs 20µM[quencher]
COCCn1nnnc1C(c1ccc(OC)cc1OC)N1CCN(c2ccccc2F)CC1 (stereo not given)	none
O=C(N/N=C/c1ccccn1)c1cc(-c2cccc3ccccc23)n[nH]1	Tau ThT inhib inconclusive
CCC(Sc1nc2ccncc2[nH]1)C(=O)Nc1ccc(F)cc1 (stereo not given)	none
CCCCc1ccc(-n2nc3ccc(NC(=O)c4cc5ccccc5o4)cc3n2)cc1	Tau ThT inhib inconclusive
O=C(Nc1nnc(S(=O)(=O)N2CCCCCC2)s1)c1ccc(Br)cc1	Tau ThT inhib inconclusive, Tau fluor cs inconclusive
N#CC1=C(N)C2=C(N3CCCCC3)CCCC2C1(C#N)C#N (stereo not given)	Tau ThT inhib 32µM, Tau fluor cs inconclusive, Tau FP inhib inconclusive
COC(=O)c1cc2sc(Cl)cc2n1Cc1nc(-c2ccc(OC)cc2)oc1C	none
O=C(O)CC(NS(=O)(=O)c1ccc(Br)s1)c1ccccc1 (stereo not given)	none
CC(Sc1nc(=O)cc(N)n1CCc1ccccc1)C(=O)Nc1ccc(Cl)cc1 (stereo not given)	Tau fluor cs inconclusive, Tau FP inhib inconclusive
Cc1ccc(NC(=O)Cn2c(SCc3ccc(F)cc3)nc3cccnc32)cc1F	TR SRC2 fluor cs inconclusive
O=C(OCn1ncc(Cl)c(Cl)c1=O)c1ccccc1Cl	Tau ThT inhib 14.1µM
O=C1CC(c2ccc(O)c(O)c2)Oc2c1ccc(O)c2O (stereo not given)	Tau ThT inhib 16µM, Tau fluor cs inconclusive, Tau FP inhib inconclusive
Cc1cc2c(cc1C)NC(CC(=O)Nc1ccccc1SC(F)(F)F)C(=O)N2 (stereo not given)	none
COc1cccc(CNC(=O)c2ccc(NC(=O)N3CC(C)Sc4ccccc43)cc2)c1 (stereo not given)	none
CN(C)/C=N/c1sc2c(c1C#N)CCCC2	Tau ThT inhib inconclusive
C=C1c2ccccc2O[C@H](C(=O)OCC)C1OC (mixture of isomers)	none
COc1cc(O)c2c(=O)c3c(OC)c(O)ccc3oc2c1	Tau ThT inhib 12.6µM, Tau fluor cs inconclusive
Cn1c(=O)c(Oc2ccc(F)cc2)c(O)c2ccccc21	none
COc1ccc(/C=C2/CCCC(C(=O)C(F)(F)F)=C2O)cc1OC	Tau ThT inhib inconclusive
Cc1ccc(N2C(=O)C(Cl)=C(N3CCOCC3)C2=O)cc1Cl	Tau ThT inhib 14µM, Tau fluor cs inconclusive, Tau FP inhib 22µM
N#CC1=C2SCN(Cc3ccco3)CN2C(=O)CC1c1c(F)cccc1Cl (stereo not given)	Tau ThT inhib 7.1µM, Tau FP inhib inconclusive
C/C(=N/Nc1ccc([N+](=O)[O-])cc1)c1ccc(C)cc1C	Tau ThT inhib 4.5µM, Tau fluor cs 10µM[quencher], Tau FP inhib inconclusive
